Shown are actives, neighbours in structure and some others; about 3.5% of the full set was active somewhere.
TEAD-YAP block: TEAD-YAP interaction inhibition; HEK-TIYL cells, TEAD-Gal4/YAP UAS-luciferase luminescence; inhibition, % at 9.12 µM; actives 1.4% (n = 640,000); AID 1259422; in the data active = inhibition above about 32%
FBW7 activator: activators of human E3 ligase FBW7; Q969H0; AlphaScreen FBW7–phospho-cyclin E peptide binding, activator screen; normalized activity (activation), % at 26.1 µM; actives 0.13% (n = 650,000); in the data active = normalized activity above about 1.9%;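 also: purified mutant Fbw7 with reduced substrate affinity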
GPR151 ag: activates the human receptor GPR151 | Q8TDV0 | PathHunter beta-arrestin GPR151 cells, luminescence | activation, % at 11.2 µM | actives 1% (n = 650,000) | AID 1508602; in the data active = activation above about 4.9%
Target sequence (Q8TDV0 whole entry, looked up): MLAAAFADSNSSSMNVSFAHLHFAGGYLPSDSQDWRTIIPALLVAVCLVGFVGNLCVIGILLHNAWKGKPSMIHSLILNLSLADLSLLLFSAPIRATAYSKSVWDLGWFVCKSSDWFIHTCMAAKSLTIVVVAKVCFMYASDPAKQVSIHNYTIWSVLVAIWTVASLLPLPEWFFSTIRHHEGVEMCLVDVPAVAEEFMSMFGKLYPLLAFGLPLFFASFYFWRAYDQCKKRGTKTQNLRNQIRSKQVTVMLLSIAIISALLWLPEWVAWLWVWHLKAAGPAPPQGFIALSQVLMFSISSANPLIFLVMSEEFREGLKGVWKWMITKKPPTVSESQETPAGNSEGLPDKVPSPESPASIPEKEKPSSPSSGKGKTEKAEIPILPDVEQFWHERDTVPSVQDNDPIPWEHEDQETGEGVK
MITF primary: inhibitors of human MITF | O75030 | AlphaScreen MITF homodimerization, bead proximity signal | inhibition, % at 2.6 µM | actives 0.91% (n = 650,000) | AID 1259374; in the data active = inhibition above about 50%
MITF confirm: confirmation of human MITF inhibitors. AlphaScreen MITF homodimerization, biotin/His-MITF beads. shares compounds with MITF primary. actives 16% (n = 4,700). inhibition, % at 2.6 µM. AID 1259372;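 active = inhibition above a cutoff derived from the DMSO control wells, cut at about 28% in these data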;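 also: inhibitors lower the bead chemiluminescence by keeping MITF from dimerizing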
AS interf DR: AlphaScreen optical interference, dose response counter-screen; shares compounds with MITF primary; AlphaScreen optical interference counterscreen, cell-free; IC50, µM; actives 6% (n = 480); AID 1259373; call rule not given here
AS interf ctr: counter-screen: compounds optically interfering with AlphaScreen; LysRS AlphaScreen counterscreen, signal interference, triplicate; shares compounds with MITF primary; actives 7.6% (n = 4,700); AID 1259376; inhibition, % at 2.6 µM;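 active = inhibition above a cutoff derived from the DMSO control wells, cut at about 30% in these data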
Large screens that a line does not name were inactive (follow-up assays come after a bar, where shown).

Cc1cc(Cl)ccc1OCC(=O)Nc1ncccn1	none
CCC(=O)c1ccccc1OCCCCn1cncn1	MITF primary 74 | MITF confirm inactive | AS interf ctr inactive
CCOC(=O)C1=C(C)N(c2ccc(Br)cc2)C(=O)/C1=C\c1ccc(C(=O)O)cc1	none
COc1ccc(CN2CCCC(C(=O)N3CCCCCC3)C2)cc1 (stereo unspecified)	MITF primary 73 | MITF confirm inactive | AS interf ctr inactive
COc1ccccc1NC(=O)CSc1nnc(NC(=O)Cc2ccccc2)s1	none
CCOC(=O)c1cnc2ccc(C(=O)OC)cc2c1Nc1ccc(C)cc1C	none
CNC(=O)c1ccccc1Nc1cc(Nc2ccc(-c3cncnc3)cc2OC)ncc1C(F)(F)F	none
Cc1ccccc1N(CC(=O)NCCCOC(C)C)S(=O)(=O)c1ccc(Cl)cc1	none
O=C(Cc1ccccc1)Nc1cnn(-c2cccc(C(=O)Nc3ccc(Cn4ccnc4)cc3)c2)c1	none
O=C(c1cccnc1)N1CCN(CC2CC=CCC2)CC1 (stereo unspecified)	MITF primary 70.8 | MITF confirm inactive | AS interf ctr inactive
CCn1c(=O)cc(SCC(=O)NC2CCN(Cc3ccccc3)CC2)c2ccccc21	none
CCCCNS(=O)(=O)c1ccc(S(=O)(=O)NC(C)c2cccs2)cc1 (stereo unspecified)	MITF primary 56 | MITF confirm inactive | AS interf ctr inactive
Cc1cccc(-n2nc([N+](=O)[O-])c(=NCc3ccccc3Cl)n2O)c1	none
C/C=C/c1ccc(OCCCNC(C)CC)c(OC)c1 (stereo unspecified)	MITF primary 83 | MITF confirm inactive | AS interf ctr inactive
CCOC(=O)C1=C(C)N=c2s/c(=C\c3c(C)[nH]c4ccccc34)c(=O)n2C1c1ccccc1 (stereo unspecified)	MITF primary 66 | MITF confirm inactive | AS interf ctr inactive
CCCC(=O)Nc1ccccc1C1(C)CC1	MITF primary 59 | MITF confirm inactive | AS interf ctr inactive
O=C(CC1N=NN=N1)NCCNC(=O)CC1N=NN=N1	none
O=C(/C=C/c1ccco1)NCc1cccc(CNC(=O)/C=C/c2ccco2)c1	MITF primary 74 | MITF confirm 82 | AS interf DR inactive | AS interf ctr inactive
COc1cc(SC)ccc1C(=O)N1CCN(c2cccc(Cl)c2)CC1	TEAD-YAP block 51
COc1cccc(/C(C)=N/NC(=O)c2cc(-c3cccnc3)nc3ccccc23)c1	none
O=C(Nc1cccc(-c2nc3cccnc3s2)c1)c1ccc(Br)o1	none
Cc1ccc(N2C(=O)NC3CC2(C)Oc2ccc([N+](=O)[O-])cc23)cc1F (stereo unspecified)	none
COc1cc2cc3c(N)c(C(=O)Nc4sc(C)c(C)c4C#N)sc3nc2cc1OC	MITF primary 62 | MITF confirm 70 | AS interf DR inactive | AS interf ctr inactive
Nc1ccccc1Nc1ccc([N+](=O)[O-])cc1C(=O)O	none
COCCn1c(=S)[nH]c2cc(C(=O)NCc3ccc(C)cc3)ccc2c1=O	MITF primary 62.0 | MITF confirm inactive | AS interf ctr inactive
O=C(CC1C(=O)NCCN1Cc1ccc(F)c(F)c1)NCCc1cscn1 (stereo unspecified)	none
COc1ccccc1NC(=O)N1CCCC1C(=O)NCc1ccccc1F (stereo unspecified)	none
COc1cccc(C(=O)N2CCN(Cc3cc(Br)ccc3OC)CC2)c1	MITF primary 58 | MITF confirm inactive | AS interf ctr inactive
COC(=O)C1CCN(C(=O)Cc2coc3cc(C)cc(C)c23)CC1	none
O=C(NCC(=O)N1CCC(Cn2cnc3ccccc32)CC1)c1ccccc1	MITF primary 56 | MITF confirm inactive | AS interf ctr inactive
CCOC(=O)C(C)Sc1nc2c(c(=O)n1C)SC(C)C2 (stereo unspecified)	none
COc1ccc2nc(-c3ccco3)c(-c3ccco3)nc2c1	MITF primary 52 | MITF confirm 66 | AS interf DR inactive | AS interf ctr inactive
CCN(CC)C(=O)Cn1c(=O)oc2cc(Cl)ccc21	none
CCOC(=O)c1sc2ncn(Cc3cccc(Br)c3)c(=O)c2c1C	none
CCCCOc1ccc(NC(=O)CN2CCN(C(C)=O)CC2)cc1	MITF primary 66 | MITF confirm inactive | AS interf ctr inactive
COc1ccccc1C(=O)N/C(=C\c1ccc([N+](=O)[O-])cc1)C(=O)Nc1ccc(C)c(Cl)c1	none
Cc1ccc(C(NC(=O)/C=C\c2ccc3c(c2)OCO3)C(=O)Nc2ccc3c(c2)OCO3)cc1 (stereo unspecified)	MITF primary 68 | MITF confirm inactive | AS interf ctr inactive
CN(CCc1ccccn1)C(=O)c1cccc(F)c1	MITF primary 105 | MITF confirm inactive | AS interf ctr inactive
OCCNc1cc(-c2cccs2)ncn1	MITF primary 56 | MITF confirm 53 | AS interf DR inactive | AS interf ctr inactive
CSc1ccc(CN2CCN(C(=O)c3ccc(F)cc3)CC2)cc1	TEAD-YAP block 44, MITF primary 55 | MITF confirm inactive | AS interf ctr inactive
COc1ccc(/C=C2\C=C(c3ccccc3)OC2=O)cc1[N+](=O)[O-]	none
COC(=O)c1ccc2c(c1)C1C=CCC1C(c1ccc(F)cc1)N2 (stereo unspecified)	none
O=C1Nc2c(C(=O)O)cccc2C1=O	MITF primary 71 | MITF confirm 68 | AS interf DR inactive | AS interf ctr inactive
Cc1ccc2occ(CN3CCC4(CC3)CC4C(=O)Nc3ccc(F)c(F)c3)c(=O)c2c1 (stereo unspecified)	MITF primary 74 | MITF confirm inactive | AS interf ctr inactive
CCCCOc1ccc(C2=N/C(=C\c3ccc(Cl)c(Cl)c3)C(=O)O2)cc1	none
CC(C)(C)c1ccc(C(=O)Nn2nnc3ccccc3c2=O)cc1	none
Cc1ccc(C(=O)Nc2c3c(nn2-c2ccccc2C)CSC3)cc1	MITF primary 71.1 | MITF confirm inactive | AS interf ctr inactive
COc1ccc(C(=O)NCC(c2cccs2)N2CCc3ccccc3C2)cc1 (stereo unspecified)	none
O=C(c1ccccc1)c1ccc(OCCN2CCOCC2)cc1	MITF primary 83 | MITF confirm inactive | AS interf ctr inactive
CN(CCc1ccccn1)C(=O)COc1ccc2ccccc2c1	MITF primary 84 | MITF confirm inactive | AS interf ctr inactive
CC1CCN(CC(=O)Nc2ccc(N3CCCCCC3)cc2)CC1	MITF primary 52 | MITF confirm inactive | AS interf ctr 33
Cc1cccc(NC(=O)CNCCCN2CCOCC2)c1C	MITF primary 76 | MITF confirm inactive | AS interf ctr inactive
c1ccc(Cc2nc3cnccn3c2NCc2ccc3c(c2)OCO3)cc1	MITF primary 68 | MITF confirm inactive | AS interf ctr inactive
O=C(CSc1nc2ccccc2[nH]1)Nc1ccccc1OC(F)F	none
